In PubChem BioAssay (NCATS) one finds Potency and outcome data, which are given here for 34 compounds.

Records with an inconclusive call do not appear. The source made the active and inactive calls. Unless noted, calls follow the shape of the dose curve; as a rule, active = well fitted curve in the direction sought with a large enough effect; inconclusive = small, poorly fitted or top-dose-only effect, or another doubt; inactive = no such curve, though single readings can be large; an effect the other way counts as inactive or inconclusive.

The nature of test [1]: qHTS for differential inhibitors of proliferation of Plasmodium falciparum line 7G8 (AID 1815).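 Also: parasite growth measured after three days of incubation.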 Also: potency is read from the fitted curve at half-maximal effect.
Test [2] can be described thus: qHTS for differential inhibitors of proliferation of Plasmodium falciparum line GB4 (AID 1816).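 Also: parasite growth measured after 72 h incubation.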 Also: potency is read from the fitted curve at half-maximal effect. Conditions: Potency: Plasmodium falciparum GB4 proliferation inhibition.
Test [3] can be described thus: qHTS for differential inhibitors of proliferation of Plasmodium falciparum line 3D7 (AID 1876). Also: potency is read from the fitted curve at half-maximal effect.
The nature of test [4]: qHTS for differential inhibitors of proliferation of Plasmodium falciparum line D10 (AID 1877).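 Also: parasites grown with compound for 72 h before DNA staining.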 Also: potency is read from the fitted curve at half-maximal effect.
Test [5] in a line: qHTS for differential inhibitors of proliferation of Plasmodium falciparum line Dd2 (AID 1882). Also: nearly all actives have a fitted effect of over 65% in size. Also: potency is read from the fitted curve at half-maximal effect. Conditions: Potency: Plasmodium falciparum Dd2 proliferation inhibition. In short, it runs like this: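 Dd2-infected erythrocytes (0.3% parasitemia, 2.5% hematocrit final) incubated with compound 72 h at 37 C, 5% CO2; lysed with saponin/Triton buffer containing SYBR Green I, incubated overnight in the dark, then read by fluorescence (485/535 nm). Normalized to 0.29 uM artemisinin and DMSO.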

Test [6] in a line: qHTS for differential inhibitors of proliferation of Plasmodium falciparum line W2 (AID 1883).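 Also: parasites grown with compound for 72 h before lysis and staining.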 Also: potency is read from the fitted curve at half-maximal effect. Conditions: Potency: Plasmodium falciparum W2 proliferation inhibition.
Test [7] can be described thus: qHTS for differential inhibitors of proliferation of Plasmodium falciparum line HB3 (AID 1886).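 Also: parasites grown with compound for 72 h before SYBR Green readout.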 Also: potency is read from the fitted curve at half-maximal effect. Conditions: Potency: Plasmodium falciparum HB3 proliferation inhibition.
For test [8], the target named is ATP-dependent DNA helicase Q1 (Homo sapiens) (UniProt P46063). Put plainly: qHTS Validation Assay for Inhibitors of RecQ-Like Dna Helicase 1 (RECQ1) (AID 2353). The method, boiled down:
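50 nM RECQ1T1 preincubated 15 min with compound in Tris pH 8.0 buffer with MgCl2, DTT, Tween-20 and 2.5 ug/ml poly(dI-dC); started with 200 nM TAMRA/BHQ-2 forked duplex and 2 mM ATP. Unwinding read as fluorescence (525/598 nm), two reads 2 h apart.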

A short description of test [9]: Cytometric Cell-Based qHTS for Inhibitors of the mTORC1 Signaling Pathway in MEF (Tsc2-/-, p53-/-) Cells (AID 2660).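 Also: percent of cells above a phospho-rpS6 to PI ratio cutoff in each well; series mostly up to about 38 µM.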 In short, it runs like this:
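Readout: Alexa-488 phospho-rpS6 (Ser235/236) intensity divided by PI intensity, thresholded against 7.5 nM rapamycin wells and reported as % positive cells. PI cell count served as the viability measure. Compound exposure was 24 hrs at 37 degree Celsius.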

The nature of test [10]: High Content Imaging Cell-Based qHTS for Inhibitors of the mTORC1 Signaling Pathway in MEF (Tsc2-/-, p53-/-) Cells (AID 2666).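 Also: percent of cells scored positive for phospho-rpS6 Ser235/236 immunostaining by imaging.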 In short, it runs like this:
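Read-out: % positive cells per well, with thresholds from highest- and lowest-signal wells, based on phospho-rpS6 (Ser235/236) intensity normalized to Hoechst nuclear stain. Cells: Tsc2-/-, p53-/- MEFs carrying empty vector; compound 24 hrs, 37 degree Celsius.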

Test [11] in a line: High Content Imaging Cell-Based qHTS for Inhibitors of the mTORC1 Signaling Pathway in MEF Cells (AID 2667).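 Also: Tsc2-/- p53-/- MEFs stably re-expressing wild-type Tsc2 exposed 24 h; series mostly up to about 38 µM.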 The method, boiled down:
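MEF (Tsc2-/-, p53-/-, WT Tsc2 re-expressed); cpd 24 h, 37 °C; PFA fix; Alexa-488 anti-p-rpS6 Ser235/236, PI, Hoechst; IN Cell imaging; Hoechst/Alexa-488 intensity ratio; % active cells, thresholds set from rapamycin and DMSO wells.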

Test [12] in a line: qHTS Assay for Identification of Small Molecule Inducers of Hypoxia Response (AID 2120; active = well fitted curve in the direction sought with a large enough effect in the signal ratio, with a control signal flat, not every such curve was filed as active; the % refers to the signal ratio). The method, boiled down: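 ME-180 HRE-bla cells plated in Opti-MEM/0.5% dialyzed FBS, rested 4-5 h, then dosed with compound titrations by pin tool. After 17 h at 37 degrees C, CCF4 dye loaded 2.5 h at RT; 460/530 nm ratio gave %Activity and AC50.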
The nature of test [13]: Counterscreen for APE1 Inhibitors: Fluorescent Dye Displacement Validation Assay (AID 1707). In short, it runs like this: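 Thiazole Orange displacement from dsDNA: 250 nM ThO with 50 nM TAMRA-labelled abasic-site (tetrahydrofuran) duplex in 50 mM Tris-HCl pH7.5, 50mM NaCl, 2 mM MgCl2, 0.01% Tween-20. Loss of endpoint fluorescence (ex 480 nm, em 540 nm) flags DNA binders.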

Test [14] can be described thus: qHTS Assay for Modulators of Human Peripheral Myelin Protein 22 (PMP22) Expression/Activity (AID 1967; active = well fitted curve in the direction sought with a large enough effect in the signal ratio; the % refers to the signal ratio). The method, boiled down: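 Readout is the corrected green/red luminescence ratio after 24 h compound exposure, normalised to untreated cells (0%). Engineered MSC80 mouse Schwann cells express green luciferase from the mouse Pmp22 promoter and red luciferase from EF-alpha as internal control.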

Test [15] deals with Ferritin light chain (Equus caballus) (UniProt P02791). Put plainly: qHTS Validation Assay for Identification of Novel General Anesthetics (AID 2323). Also: series mostly up to about 77 µM. The method, boiled down:
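Competitive displacement of the profluorescent anesthetic 1-AMA (50% saturated, PBS) from 10 uM apoferritin, 10 min, room temperature. Activity is normalized 380/535 nm fluorescence; concentration-response fitted with a four-parameter Hill equation.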

The target in test [16] is DNA repair nuclease/redox regulator APEX1 (Homo sapiens) (UniProt P27695). As to the kind of experiment: qHTS Validation Assay for Inhibitors of the Human Apurinic/apyrimidinic Endonuclease 1 (APE1) (AID 1705;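 also: TAMRA fluorescence gain over two minutes as APE1 cuts a quenched THF abasic duplex; series mostly up to about 57 µM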). In short, it runs like this:
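Activity read as rising fluorescence (598 nm emission, 525 nm excitation) from incision of a TAMRA/BHQ-2 duplex carrying a THF abasic site (50 nM). Compound and enzyme sat 15 min at RT before substrate start; signal change between first and third 60-s reads.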

In test [17] the target is RecQ-like DNA helicase BLM (Homo sapiens) (UniProt P54132). Put plainly: qHTS Validation Assay for Inhibitors of Bloom's syndrome helicase (BLM) (AID 2364). In short, it runs like this:
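BLM 50 nM in 25 mM Tris-HCl pH 8.0, 5 mM NaCl, 2 mM MgCl2, 1 mM DTT, 0.01% Tween-20, 2.5 ug/ml poly(dI-dC); 15 min cpd preinc, RT. Start: 200 nM forked DNA + 2 mM ATP (final). TAMRA read, 2 reads 2 h apart.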

Test [18] concerns the target Endonuclease 4 (Escherichia coli (strain K12)) (UniProt P0A6C1). Put plainly: Counterscreen for APE1 Inhibitors: qHTS Validation Assay for Inhibitors of Endonuclease IV (AID 1708). In short, it runs like this:
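Concentration-response counterscreen run identically to the APE1 assay: 15 min room-temperature preincubation of 2 nM enzyme with compound, reaction started with 50 nM quenched abasic DNA, progress taken from kinetic fluorescence.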

DNA repair nuclease/redox regulator APEX1 (Homo sapiens), sequence (P27695 whole entry, looked up): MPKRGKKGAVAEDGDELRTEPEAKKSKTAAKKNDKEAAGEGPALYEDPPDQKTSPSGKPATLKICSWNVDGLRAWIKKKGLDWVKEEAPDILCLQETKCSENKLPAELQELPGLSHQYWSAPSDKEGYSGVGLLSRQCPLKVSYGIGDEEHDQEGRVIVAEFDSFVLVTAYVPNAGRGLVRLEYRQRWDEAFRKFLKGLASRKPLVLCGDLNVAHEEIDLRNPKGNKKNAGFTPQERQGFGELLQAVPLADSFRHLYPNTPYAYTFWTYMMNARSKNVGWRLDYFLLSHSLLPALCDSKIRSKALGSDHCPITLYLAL
ATP-dependent DNA helicase Q1 (Homo sapiens), sequence (P46063 whole entry, looked up): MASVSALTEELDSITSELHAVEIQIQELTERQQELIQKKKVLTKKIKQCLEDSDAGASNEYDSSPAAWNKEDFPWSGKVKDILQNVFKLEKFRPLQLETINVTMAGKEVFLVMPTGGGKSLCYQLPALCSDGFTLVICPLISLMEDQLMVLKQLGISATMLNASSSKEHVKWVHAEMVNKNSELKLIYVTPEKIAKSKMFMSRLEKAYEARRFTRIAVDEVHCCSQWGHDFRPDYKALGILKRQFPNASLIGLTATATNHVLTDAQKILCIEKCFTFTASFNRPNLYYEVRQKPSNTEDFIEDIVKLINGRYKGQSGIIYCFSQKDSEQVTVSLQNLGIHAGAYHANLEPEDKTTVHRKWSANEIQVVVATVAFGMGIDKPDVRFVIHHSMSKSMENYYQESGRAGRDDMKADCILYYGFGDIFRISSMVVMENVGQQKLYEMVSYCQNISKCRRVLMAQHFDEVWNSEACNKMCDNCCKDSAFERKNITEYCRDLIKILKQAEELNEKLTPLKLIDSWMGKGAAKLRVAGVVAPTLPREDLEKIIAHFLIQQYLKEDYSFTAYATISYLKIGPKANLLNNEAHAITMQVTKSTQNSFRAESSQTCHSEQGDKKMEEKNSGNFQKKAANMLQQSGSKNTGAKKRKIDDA
Ferritin light chain (Equus caballus), sequence (P02791 2-175 limits assumed): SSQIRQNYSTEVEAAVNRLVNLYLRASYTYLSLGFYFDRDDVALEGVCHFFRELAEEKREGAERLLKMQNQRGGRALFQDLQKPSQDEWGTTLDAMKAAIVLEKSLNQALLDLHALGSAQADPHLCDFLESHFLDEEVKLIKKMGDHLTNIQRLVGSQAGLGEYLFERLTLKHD
RecQ-like DNA helicase BLM (Homo sapiens), sequence (P54132 whole entry, looked up): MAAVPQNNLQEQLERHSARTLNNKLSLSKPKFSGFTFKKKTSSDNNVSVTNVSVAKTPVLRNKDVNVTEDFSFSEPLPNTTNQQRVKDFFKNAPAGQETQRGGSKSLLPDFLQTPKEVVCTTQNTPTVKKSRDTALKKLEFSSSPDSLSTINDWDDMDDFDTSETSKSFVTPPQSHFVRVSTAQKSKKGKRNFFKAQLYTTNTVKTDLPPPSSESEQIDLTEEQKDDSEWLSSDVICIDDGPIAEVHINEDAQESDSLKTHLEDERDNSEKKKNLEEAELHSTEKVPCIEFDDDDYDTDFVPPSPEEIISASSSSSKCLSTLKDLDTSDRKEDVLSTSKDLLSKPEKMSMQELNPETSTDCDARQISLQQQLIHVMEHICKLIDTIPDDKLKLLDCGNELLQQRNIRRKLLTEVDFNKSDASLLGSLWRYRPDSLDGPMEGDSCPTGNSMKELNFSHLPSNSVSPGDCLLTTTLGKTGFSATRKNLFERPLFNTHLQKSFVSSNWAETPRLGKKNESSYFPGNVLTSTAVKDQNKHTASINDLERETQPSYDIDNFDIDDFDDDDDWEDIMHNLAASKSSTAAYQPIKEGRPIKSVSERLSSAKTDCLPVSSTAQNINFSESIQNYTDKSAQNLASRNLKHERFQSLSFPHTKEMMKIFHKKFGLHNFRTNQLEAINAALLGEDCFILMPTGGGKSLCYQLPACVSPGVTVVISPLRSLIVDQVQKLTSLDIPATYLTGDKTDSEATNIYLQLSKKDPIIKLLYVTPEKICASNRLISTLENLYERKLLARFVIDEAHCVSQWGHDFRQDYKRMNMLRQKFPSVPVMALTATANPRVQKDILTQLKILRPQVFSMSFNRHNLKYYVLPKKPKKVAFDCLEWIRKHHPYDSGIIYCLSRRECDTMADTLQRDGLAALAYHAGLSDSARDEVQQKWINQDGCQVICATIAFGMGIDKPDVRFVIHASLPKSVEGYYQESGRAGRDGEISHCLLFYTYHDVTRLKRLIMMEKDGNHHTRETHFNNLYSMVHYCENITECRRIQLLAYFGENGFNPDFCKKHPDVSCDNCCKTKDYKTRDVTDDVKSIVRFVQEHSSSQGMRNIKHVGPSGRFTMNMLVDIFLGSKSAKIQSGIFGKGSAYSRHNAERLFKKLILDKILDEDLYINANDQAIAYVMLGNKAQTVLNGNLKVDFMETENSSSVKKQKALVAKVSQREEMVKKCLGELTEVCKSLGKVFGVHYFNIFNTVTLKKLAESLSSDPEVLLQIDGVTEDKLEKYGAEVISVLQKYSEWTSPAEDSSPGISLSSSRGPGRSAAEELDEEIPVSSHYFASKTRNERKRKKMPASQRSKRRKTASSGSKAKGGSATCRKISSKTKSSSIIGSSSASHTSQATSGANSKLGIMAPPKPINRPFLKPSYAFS

As to `CCCCCCCC/C=C\CCCCCCCC(=O)NCCO`, the Potency in test [1] was 3.55 µM (active); in test [2], 2.51 µM (active); in [3] it was 3.98 µM (active); in test [4], 7.94 µM (active); in [5], 8.91 µM (active); in test [6], 2.51 µM (active). Further, in test [7], the Potency was 4.47 µM (active). The Potency entry in [8], in test [10] and in [11] was “inactive” in each case. Besides, in test [9], the call was inactive.
Take `NCCO`: in test [12], the result was inactive.
Turning to `Cc1ccc(C(=O)O[C@H](C(=O)O)[C@@H](OC(=O)c2ccc(C)cc2)C(=O)O)cc1` (tested in a mixture with another compound), the Potency result in test [13], in test [1], in test [2], in test [3], in [4] and in [5] was “inactive” each time. The Potency result in test [6], in test [7], in test [15], in [8], in test [10] and in test [11] was “inactive” each time. The compound was called inactive in test [14] and in test [9].
`Nc1ccc(O)c([N+](=O)[O-])c1`: the outcome in test [12] was inactive.
For the compound `CN1[C@@H](CC(=O)c2ccccc2)CCC[C@H]1C[C@H](O)c1ccccc1`, the Potency entry in test [16], in test [13], in test [15], in test [8], in test [17] and in test [10] was “inactive” in each case. Further, in test [11], the Potency result was “inactive”. In addition, the call in test [14] and in test [9] was inactive.
With `CNCC[C@H](Oc1ccc(C(F)(F)F)cc1)c1ccccc1`, the Potency entry in test [13], in test [8] and in [10] was “inactive” in each case.
Turning to `O=C(O)/C=C/C(O)c1ccc(Cl)cc1` (stereo not given), the Potency entry in test [13], in test [18], in test [1], in [2], in test [3] and in [4] was “inactive” each time. The Potency entry in [5], in test [6], in test [7], in test [15], in test [8] and in test [10] was “inactive” each time. Further, in test [11], the Potency result was “inactive”. For the same compound, the call in test [9] was inactive.
For the compound `O=c1cc(-c2ccccc2)oc2ccccc12`, the outcome in test [12] was inactive.
Same read-out and setting: the entry for `c1ccc2sc(SSc3nc4ccccc4s3)nc2c1` is “inactive”.
For `Brc1c(Br)c(Br)c2n[nH]nc2c1Br`, the Potency result in test [16], in test [18], in test [1], in test [2], in [3] and in test [4] was “inactive” each time. Besides, the Potency entry in test [5], in test [7], in [8], in test [10] and in test [11] was “inactive” in each case. Moreover, the compound was classed as inactive in [14] and in [9].
With `S=c1[nH]c2ccccc2s1`, in test [12], the compound was classed as inactive.
Consider `COc1ccc(/C=C/C(=O)Nc2ccccc2C(=O)O)cc1OC`, for which the Potency result in [5], in [15], in test [8], in test [17], in [10] and in test [11] was “inactive” throughout. Also, the result in [9] was inactive.
In the case of `Nc1nc2ccc([N+](=O)[O-])cc2s1`, the outcome in test [12] was inactive.
The same measure, in the same setting: the same measure for `CN(C)c1ccc(N=NS(=O)(=O)O)cc1`: “inactive”.
Take `Oc1cc(O)cc(/C=C/c2ccc(O)c(O)c2)c1`: the Potency result in test [16], in test [15], in test [8] and in [10] was “inactive” in each case. In addition, the Potency in [2] was 8.91 µM (active); in test [3], 10 µM (active); in test [5], 12.6 µM (active); in [6] it was 10 µM (active); in test [7], 12.6 µM (active). For the same compound, the call in test [9] was inactive.
For the compound `CCCCCCCCCCCCCCCCCC(=O)O`, in test [12], the compound was classed as inactive.
`Nc1ncnc2c1c(I)cn2[C@@H]1C[C@H](N)[C@@H](O)[C@H]1O`: the call in test [9] was inactive. The Potency entry in [10] and in [11] was “inactive” each time.
For `OC[C@H]1O[C@@H](n2cnc3c(NC4CCCC4)ncnc32)[C@H](O)[C@@H]1O`, the compound was called inactive in [9]. Also, the Potency result in test [10] and in test [11] was “inactive” throughout.
For `N.N.N.N.N.N.N.N.N.N.N.N.N.N.O.O.[Ru+4].[Ru+5].[Ru+5]`, the outcome in [9] was inactive. The Potency entry in test [10] and in test [11] was “inactive” each time.
Take `Cc1cc(NC2CCCCC2)nc(-n2nc(C)cc2C)n1`: in test [9], the outcome was inactive. In addition, the Potency entry in test [10] and in [11] was “inactive” each time.
Take `CNC(=O)[C@H]1O[C@@H](n2cnc3c(NCc4cccc(I)c4)ncnc32)[C@H](O)[C@@H]1O`: the compound was called inactive in [9]. In addition, the Potency result in [10] and in [11] was “inactive” each time.
As to `C[N+](C)(C)CCOP(=O)(O)OP(=O)([O-])OC[C@H]1O[C@@H](n2ccc(N)nc2=O)[C@H](O)[C@@H]1O`, the outcome in [9] was inactive. Also, the Potency entry in [10] and in test [11] was “inactive” in each case.
With `COc1cc(/C=C/C(=O)CC(=O)/C=C/c2ccc(O)c(OC)c2)ccc1O`, the result in test [12] was inactive.
Regarding `CO/N=C(\C(=O)N[C@@H]1C(=O)N2C(C(=O)O)=C(COC(C)=O)CS[C@H]12)c1csc(N)n1`, in test [9], the call was inactive. For the same compound, the Potency entry in test [10] and in test [11] was “inactive” in each case.
Turning to `OCC1O[C@H]([S-])[C@H](O)[C@@H](O)[C@@H]1O.[Au+]` (stereo not given in full), the result in [9] was inactive. The Potency entry in test [10] and in test [11] was “inactive” each time.
Turning to `CCNC(=O)[C@H]1O[C@@H](n2cnc3c(N)nc(NCCc4ccc(CCC(=O)O)cc4)nc32)[C@H](O)[C@@H]1O`, in [9], the compound was classed as inactive. The Potency entry in test [10] and in test [11] was “inactive” throughout.
For the compound `O=[N+]([O-])c1ccc(CSc2ncnc3c2ncn3[C@@H]2O[C@H](CO)[C@@H](O)[C@H]2O)cc1`, the compound was classed as inactive in [9]. Further, the Potency entry in test [10] and in test [11] was “inactive” each time.
Take `COc1ccccc1N1CCN(CCN(C(=O)c2ccc(I)cc2)c2ccccn2)CC1`: the outcome in [9] was inactive. In [10], the Potency result is “inactive”.
As for `CCC1C(=O)OCC1Cc1cncn1C` (stereo not given), in [9], the call was inactive. In addition, the Potency entry in [10] and in [11] was “inactive” throughout.
As for `CO/S(=N\S(=O)(=O)c1ccc(Cl)cc1)c1ccc([N+](=O)[O-])cc1` (stereo not given), the outcome in [9] was inactive. In addition, the Potency result in test [10] and in [11] was “inactive” throughout.
Consider `C[N+]1(C)CCC(OC(=O)C(c2ccccc2)c2ccccc2)CC1`, for which, in [9], the result was inactive. The Potency result in test [10] and in test [11] was “inactive” each time.
Turning to `O=C1/C(=C/c2ccsc2)CC/C1=C\c1cccs1`, in test [9], the compound was classed as inactive. In addition, the Potency result in test [10] and in test [11] was “inactive” each time.
Turning to `CN1C2CC(OC(=O)[C@H](CO)c3ccccc3)CC1C1OC12` (stereo not given in full), in test [9], the outcome was inactive. Moreover, the Potency entry in test [10] and in test [11] was “inactive” throughout.
Consider `O=P(O)(O)C(Cl)(Cl)P(=O)(O)O`, for which the compound was called inactive in test [9]. Further, the Potency result in [10] and in test [11] was “inactive” in each case.
